# Screening results as filed in PubChem BioAssay.
# Cycloheximide cs – Cycloheximide Counterscreen for Small Molecule Inhibitors of Shiga Toxin | AID 2314, 2010 | max response, % | hit rate 12% among 300,000 | cell reporter, cycloheximide protein synthesis inhibition counterscreen; in the data active means max response mostly above about 13%, no sharp cut-off; inactive means mostly below about 14%; further: read at 38.3 µM for the half of the compounds with a filed dose; 0% is about no effect
# Shiga inhibitor – A qHTS for Small Molecule Inhibitors of Shiga Toxin; hit rate 9.2% among 290,000; Vero cells, Shiga toxin protein synthesis inhibition reporter; inhibition, % at 38.7 µM; in the data active means inhibition mostly above about 28%, no sharp cut-off; inactive means mostly below about 43%; further: 0% is about no effect
# SARS PLpro yeast – qHTS of Yeast-based Assay for SARS-CoV PLP. Potency, µM (top dose mostly 32.9 µM), for the others: at the highest dose activity, positive = growth rescue, hits mostly activators. S. cerevisiae expressing SARS-CoV PLpro, growth rescue. AID 485353, 2010. hit rate 0.19% among 330,000; further: potency means the concentration at half of the fitted maximal effect; 0% is about no effect; nearly all actives have a fitted effect of over 55% in size
# NS1 inh – qHTS Assay for Inhibitors of Influenza NS1 Protein Function. Potency, µM (highest dose often 46.1 µM), for the others: at the top dose activity, positive = more growth. hit rate 0.4% among 270,000; further: potency means the concentration at half of the fitted maximal effect; actives are rising curves; nearly all actives have a fitted effect of over 50% in size
#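 Recovery from NS1-induced slow growth read by OD600 in budding yeast switched to galactose assay medium (pH 6.0, -URA) at 1:100 dilution. Compound 23 nl per well; the matching strain lacking NS1 serves as control.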
# Pf growth 96h – Primary qHTS for delayed death inhibitors of the malarial parasite plastid, 96 hour incubation; P. falciparum luciferase reporter growth, 96 h; Potency, µM (highest dose often 28.7 µM), inactives show at the top dose activity change, negative = inhibition, usual class: inhibitors; hit rate 6.9% among 320,000; AID 504834, 2011; active means well fitted inhibition curve with a large enough effect; inconclusive means small, poorly fitted or top-dose-only effect, or another doubt; inactive means no such curve, though single readings can be large or run the other way; further: potency means the concentration at half of the fitted maximal effect; on the % scale 0 is the no-effect control and ±100 the full control effect
#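 Two parasite generations (96 h, 37 C, 5% CO2) of compound exposure in infected erythrocytes (0.05% parasitemia, 2% hematocrit). Luciferase-reporter P. falciparum; decreased luminescence indicates inhibited growth, aimed at apicoplast-acting delayed death.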
# Pf growth 48h – Primary qHTS for delayed death inhibitors of the malarial parasite plastid, 48 hour incubation. hit rate 5.9% among 310,000. AID 504832, 2011. Potency, µM (top dose mostly 28.7 µM), without a hit: at the highest dose activity change, negative = inhibition, usual class: inhibitors. P. falciparum luciferase growth in erythrocytes, 48 h; active means well fitted inhibition curve with a large enough effect; inconclusive means small, poorly fitted or top-dose-only effect, or another doubt; inactive means no such curve, though single readings can be large or run the other way; further: potency means the concentration at half of the fitted maximal effect; on the % scale 0 is the no-effect control and ±100 the full control effect
#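 Cell-based growth assay: transgenic P. falciparum expressing firefly luciferase, cultured in red cells within RPMI 1640 containing 0.5% w/v Albumax, 24 mM bicarbonate and gentamycin. A drop in luciferase activity indicates inhibition.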
# The depositor's hits bear a star; ? = inconclusive; / = no result given; [ ] = another dose, or the depositor's remark. Hits are enriched below; roughly 21% of the tested compounds scored in any of these assays. Unless noted, the call rests on the fitted dose curve.
SMILES,Cycloheximide cs,Shiga inhibitor,SARS PLpro yeast,NS1 inh,Pf growth 96h,Pf growth 48h
Cc1ccc2cc(CN(Cc3ccc(F)cc3)Cc3nnnn3C3CCCC3)c(=O)[nH]c2c1,12*,15,-1%,-25%,51%,3.7µM*
COc1ccc(Cc2noc(CN(C)CCc3ccccc3)n2)cc1OC,6,11,0%,-5%,?,?
COc1cccc(/C=C/C(=O)OCC(=O)NCCC2=CCCCC2)c1,6,24,-1%,-42%,12%,25%[5.75 µM]
O=C(CSc1nc(O)cc(=O)n1-c1ccccc1)c1ccc(Br)cc1,24*,55,-1%,?,-21%,42%[1.15 µM]
CCN(C[C@H]1N[C@@](Cc2ccccc2)(C(=O)OC)[C@H]2C(=O)N(C)C(=O)[C@@H]12)S(=O)(=O)c1ccc(-c2ccccc2)cc1,/,/,4%,/,/,/
COc1ccc(NC2CC(=O)N(C(C)C)C2=O)cc1 (stereo not drawn),8,23,-1%,-1%,24%,16%
Cc1ccc2cc3cc(C(=O)NCc4ccco4)oc3nc2c1,23*,32*,-1%,1%,?,2.9µM*
O=C(COC(=O)c1ccc(O)cc1O)NC1CCCCCC1,/,/,1%,/,?,34%
Cc1cc(NC(=O)c2ccc(Cl)cc2Cl)no1,42*,/,1%,13%,3.7µM*,171%
CCCCNC(=O)COC(=O)c1ccc(F)cc1Cl,13*,76*,-4%,/,34%,41%
O=C(/C=C/c1ccc(Br)cc1)N1CCN(c2cccc(C(F)(F)F)c2)CC1,-3,17,-39%,-1%,?,11%
CCCCN(CC)C(=O)c1ccc(Cl)cc1,-5,-3,0%,2%,44%[5.75 µM],28%
COc1ccc(C(C)NC(=S)NC2CCCC2)cc1OC (stereo not drawn),-4,-11,3%,4%,?,1.9µM*
CCCCN(C)C(=O)Cn1c(=O)oc2cc(S(=O)(=O)N3CC(C)CC(C)C3)ccc21 (stereo not drawn),1,-11,0%,4%,13µM*,?
O=C(c1cccc(N2C(=O)C3C4C=CC(C4)C3C2=O)c1)N1CCCc2ccccc21 (stereo not drawn),7,-2,-3%,/,?,?
O=C(CBr)Nc1c2c(nn1-c1ccccc1)CSC2,-2,-5,-6%,12%,15%,10%
COc1ccc(-c2cc(-c3ccccc3)n[nH]2)c(O)c1,32*,82*,-3%,-60%,23%,-22%
Cc1ncc(CO)c(/C=N/NC(=O)c2cc(O)c(O)c(O)c2)c1O,-5,2,?,/,?,2.6µM*
CCCCc1ccc(NC(=O)C2CCCO2)cc1 (stereo not drawn),55*,72*,-6%,1%,159%,-21%
Cc1ccc(NC(=O)c2ccc(COc3ccc4c(c3)CCC4)cc2)c(C)c1,17*,25,23%,3%,?,2%
O=C(Nc1nccs1)C1(c2ccc(Cl)cc2)CC1,0,14,3%,6%,?,?
COc1cc2c(cc1OC)C(C(=O)Nc1ccc3c(c1)OCCO3)C1c3ccccc3CCN1C2=O (stereo not drawn),1,14,5%,-44%,9.3µM*,-9%
O=C1C[C@H](c2ccc(-c3ccccc3)cc2)N1S(=O)(=O)c1ccccc1[N+](=O)[O-],-3,6,/,/,/,/
S=C(Nc1ccccc1Cl)N(Cc1cccnc1)Cc1ccco1,-1,-19,0%,-4%,?,4.1µM*
CC(C)(C)OC(=O)N1CCC(Cc2cc(-c3ccccc3)no2)(C(=O)O)CC1,-2,-5,0%,-57%,76%,38%
SMILES,Cycloheximide cs,Shiga inhibitor,SARS PLpro yeast,NS1 inh,Pf growth 96h,Pf growth 48h
Cc1cc([N+](=O)[O-])ccc1NC(=O)CSc1nncn1-c1ccccn1,-4,9,2%,14%,-10%,9%
COc1cc(/C=N/NC(=O)c2ccncc2)ccc1OCC(=O)Nc1ccc(C)c(C)c1,13*,40,-1%,4%,10%,-10%
CCCC(=O)NNc1c2ccccc2nc2ccccc12,-1,2,-1%,-10%,9.3µM*,-26%
CCC1CCCCN1C(=O)Cn1c(=O)n(CCC(=O)NCc2ccco2)c(=O)c2sccc21 (stereo not drawn),11,-12,8%,7%,5.2µM*,-16%
CCN(Cc1ccncc1)C(=S)Nc1c(C)cccc1C,-1,-2,2%,7%,2.1µM*,22%
COC(=O)C1CCN(C(=O)c2ccccc2Oc2ccccc2)CC1,-5,-17,2%,7%,-10%,-4%
Cc1ccc(S(=O)(=O)NCCC(=O)OCC(=O)N(Cc2ccccc2)C(C)(C)C)cc1,/,/,2%,/,-1%,10%
CCS(=O)(=O)N1Cc2ccccc2CC1C(=O)Nc1nnc(SCc2ccc(F)cc2)s1 (stereo not drawn),3,14,13%,?,?,-26%
CCN1C(=O)[C@H]2[C@@H](c3ccc(C)cc3)N3C(=O)N(c4ccc(OC)cc4)C(=O)[C@@]3(CC)[C@H]2C1=O,/,/,2%,/,63%,-10%
CCCCC(=O)Oc1ccccc1C(=O)O,-2,-3,/,/,/,/
COc1ccc(N(C)S(=O)(=O)c2cccc(C(=O)NC3CCCCC3C)c2)cc1 (stereo not drawn),17,32,-2%,/,?,?
CCOP(=O)(OCC)c1nc(/C=C/c2ccccc2)oc1NCc1ccccc1,12,11,10%,9%,44%,12µM*
COc1cc2c(cc1OC)/C(=C/c1ccc(Br)cc1)C(=O)OC2,-7,-4,-48%,-16%,?,-26%
CCN(CC)S(=O)(=O)c1cc(NC(=O)C(C)N2CCc3ccccc32)ccc1C (stereo not drawn),20,9,2%,/,10µM*,?
COc1ccc(C2CC(c3ccccc3)Oc3cc(OC)ccc32)cc1 (stereo not drawn),13,1,/,/,/,/
Cc1ccccc1OCCC(=O)N1CCN(S(=O)(=O)c2ccc(F)cc2)CC1,1,1,-2%,-10%,-15%,?
COC(=O)c1ccc(CSC2=NCCS2)cc1,61*,79*,17%,3%,47%,144%
Brc1ccc2[nH]c3c(NCc4ccccn4)ncnc3c2c1,16,10,0%,-5%,?,?
Cc1cc(N2C(=O)Cc3ccccc3C2=O)ccc1C(C)C,19*,27,-3%,9%,10%,15%
Cn1nc(C(F)(F)F)c2cc(C(=O)Nc3ccc(F)c(Cl)c3)sc21,0,7,-1%,-7%,2.1µM*,3.3µM*
COc1cccc(-c2csc(N3CCN(C(=S)Nc4ccccc4C)CC3)n2)c1,18*,49*,-1%,22%,-2%,-30%
COc1cccc(-c2nc(-c3ccc4c(c3)NC(=O)CO4)cs2)c1,50*,105*,-3%,/,55%,155%
CCc1ccc(N2CC(C(=O)OCC(=O)NNC(=O)c3ccccc3)CC2=O)cc1 (stereo not drawn),/,/,-9%,/,14%,6%
